In the supplement of paper PMC11732987, “Enantioselective OTUD7B fragment discovery through chemoproteomics screening and high-throughput optimisation” (Communications Chemistry, 2025):
A number with no mark means an inactive call.

Legend:
Test in all cases: log2 ratio of Biotin-Ahx-Ub-VS probe labelling (fragment/DMSO); higher = less target engagement (more negative = stronger competition), active = hit call of the paper (q ≤ 0.05, log2 ratio ≤ -1)
Settings in all cases: compound concentration: 200 uM; treatment time: 3 h
[1] = molecular target: T1, USP42 (UniProt Q9H9J4)
T1 sequence (whole entry): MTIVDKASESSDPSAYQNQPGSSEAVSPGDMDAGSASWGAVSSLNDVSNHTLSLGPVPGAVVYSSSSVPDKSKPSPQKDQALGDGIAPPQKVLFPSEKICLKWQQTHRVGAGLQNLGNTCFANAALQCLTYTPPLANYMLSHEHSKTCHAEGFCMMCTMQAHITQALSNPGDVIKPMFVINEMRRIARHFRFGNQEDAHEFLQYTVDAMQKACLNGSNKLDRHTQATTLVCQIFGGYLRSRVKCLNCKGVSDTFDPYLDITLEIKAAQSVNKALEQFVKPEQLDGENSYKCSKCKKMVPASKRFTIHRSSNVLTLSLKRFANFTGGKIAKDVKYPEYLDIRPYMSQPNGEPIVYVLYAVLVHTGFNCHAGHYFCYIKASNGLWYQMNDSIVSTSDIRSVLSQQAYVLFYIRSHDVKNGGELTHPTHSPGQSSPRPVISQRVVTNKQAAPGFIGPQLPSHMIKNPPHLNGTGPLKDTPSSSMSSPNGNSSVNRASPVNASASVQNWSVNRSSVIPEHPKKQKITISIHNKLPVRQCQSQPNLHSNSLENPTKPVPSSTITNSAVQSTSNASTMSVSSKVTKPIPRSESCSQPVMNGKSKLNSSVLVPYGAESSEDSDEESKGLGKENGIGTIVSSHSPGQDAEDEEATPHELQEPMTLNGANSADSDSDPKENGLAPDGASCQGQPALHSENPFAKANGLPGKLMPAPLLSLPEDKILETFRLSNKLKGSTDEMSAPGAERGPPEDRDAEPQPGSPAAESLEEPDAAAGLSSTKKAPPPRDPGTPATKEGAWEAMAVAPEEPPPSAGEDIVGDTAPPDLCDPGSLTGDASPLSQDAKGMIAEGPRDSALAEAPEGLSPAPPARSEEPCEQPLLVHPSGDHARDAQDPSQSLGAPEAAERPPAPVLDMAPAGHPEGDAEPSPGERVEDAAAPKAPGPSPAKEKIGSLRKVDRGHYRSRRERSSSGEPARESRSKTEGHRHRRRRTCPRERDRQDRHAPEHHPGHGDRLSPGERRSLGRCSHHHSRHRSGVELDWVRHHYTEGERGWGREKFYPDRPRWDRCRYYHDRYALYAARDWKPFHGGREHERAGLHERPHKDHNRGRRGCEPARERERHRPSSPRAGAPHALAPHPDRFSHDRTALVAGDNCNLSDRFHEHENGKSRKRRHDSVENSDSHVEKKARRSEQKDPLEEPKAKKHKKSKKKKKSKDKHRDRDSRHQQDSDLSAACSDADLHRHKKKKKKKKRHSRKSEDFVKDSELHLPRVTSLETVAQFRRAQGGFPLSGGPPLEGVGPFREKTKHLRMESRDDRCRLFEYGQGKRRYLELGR
Method in brief: (§1)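 Using Biotin-Ahx-Ub-VS at 0.5 µM final for 1 h, DUBs were labelled in HEK293T lysate (495 µg per sample) that had first been treated in triplicate with fragment at 200 µM or vehicle for 3 h. NeutrAvidin enrichment, LysC and trypsin digestion and diaPASEF LC-MS/MS followed. Spectronaut label-free quantities were global-median-normalised. Values are average log2 fragment/vehicle ratios by unpaired t-test, using proteins with ≥2 unique peptides.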

[2] = molecular target: USP46 (UniProt P62068)
Method in brief: as §1

[3] = molecular target: T2, USP47 (UniProt Q96K76)
T2 sequence (whole entry): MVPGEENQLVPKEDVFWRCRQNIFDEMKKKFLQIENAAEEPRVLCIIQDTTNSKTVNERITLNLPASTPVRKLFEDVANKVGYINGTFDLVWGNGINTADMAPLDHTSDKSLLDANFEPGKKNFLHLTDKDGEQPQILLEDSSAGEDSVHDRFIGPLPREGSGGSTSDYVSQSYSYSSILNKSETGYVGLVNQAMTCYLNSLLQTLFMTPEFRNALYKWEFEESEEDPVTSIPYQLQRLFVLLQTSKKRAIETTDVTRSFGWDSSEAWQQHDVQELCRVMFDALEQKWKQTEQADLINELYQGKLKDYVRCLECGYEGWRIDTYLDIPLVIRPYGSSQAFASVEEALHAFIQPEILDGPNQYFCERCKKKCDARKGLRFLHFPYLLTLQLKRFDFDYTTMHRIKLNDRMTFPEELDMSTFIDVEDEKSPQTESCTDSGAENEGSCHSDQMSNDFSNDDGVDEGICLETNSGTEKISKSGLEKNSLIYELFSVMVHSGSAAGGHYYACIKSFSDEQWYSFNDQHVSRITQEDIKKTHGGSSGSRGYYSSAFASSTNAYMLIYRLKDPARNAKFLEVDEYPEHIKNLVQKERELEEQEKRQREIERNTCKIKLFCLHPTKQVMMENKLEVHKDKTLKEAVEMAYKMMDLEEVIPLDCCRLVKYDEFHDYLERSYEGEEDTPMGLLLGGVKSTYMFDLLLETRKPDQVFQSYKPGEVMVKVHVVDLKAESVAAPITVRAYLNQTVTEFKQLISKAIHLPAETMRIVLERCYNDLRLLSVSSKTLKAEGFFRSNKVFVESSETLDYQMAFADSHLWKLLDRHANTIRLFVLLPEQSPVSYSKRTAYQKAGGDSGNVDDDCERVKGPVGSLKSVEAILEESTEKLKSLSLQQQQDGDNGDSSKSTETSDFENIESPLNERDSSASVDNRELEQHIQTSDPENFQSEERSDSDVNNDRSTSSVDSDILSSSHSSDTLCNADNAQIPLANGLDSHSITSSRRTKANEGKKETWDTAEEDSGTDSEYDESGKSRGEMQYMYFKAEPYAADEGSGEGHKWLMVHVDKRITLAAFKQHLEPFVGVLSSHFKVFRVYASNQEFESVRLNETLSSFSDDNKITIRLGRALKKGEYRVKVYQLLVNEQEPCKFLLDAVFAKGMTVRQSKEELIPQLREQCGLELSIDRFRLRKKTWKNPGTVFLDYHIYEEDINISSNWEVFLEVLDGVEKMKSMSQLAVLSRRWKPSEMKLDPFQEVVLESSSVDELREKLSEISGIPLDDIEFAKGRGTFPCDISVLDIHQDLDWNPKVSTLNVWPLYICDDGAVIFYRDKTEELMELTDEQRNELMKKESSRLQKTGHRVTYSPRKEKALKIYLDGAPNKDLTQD
Method in brief: as §1

[4] = molecular target: T3, USP48 (UniProt Q86UV5)
T3 sequence (whole entry): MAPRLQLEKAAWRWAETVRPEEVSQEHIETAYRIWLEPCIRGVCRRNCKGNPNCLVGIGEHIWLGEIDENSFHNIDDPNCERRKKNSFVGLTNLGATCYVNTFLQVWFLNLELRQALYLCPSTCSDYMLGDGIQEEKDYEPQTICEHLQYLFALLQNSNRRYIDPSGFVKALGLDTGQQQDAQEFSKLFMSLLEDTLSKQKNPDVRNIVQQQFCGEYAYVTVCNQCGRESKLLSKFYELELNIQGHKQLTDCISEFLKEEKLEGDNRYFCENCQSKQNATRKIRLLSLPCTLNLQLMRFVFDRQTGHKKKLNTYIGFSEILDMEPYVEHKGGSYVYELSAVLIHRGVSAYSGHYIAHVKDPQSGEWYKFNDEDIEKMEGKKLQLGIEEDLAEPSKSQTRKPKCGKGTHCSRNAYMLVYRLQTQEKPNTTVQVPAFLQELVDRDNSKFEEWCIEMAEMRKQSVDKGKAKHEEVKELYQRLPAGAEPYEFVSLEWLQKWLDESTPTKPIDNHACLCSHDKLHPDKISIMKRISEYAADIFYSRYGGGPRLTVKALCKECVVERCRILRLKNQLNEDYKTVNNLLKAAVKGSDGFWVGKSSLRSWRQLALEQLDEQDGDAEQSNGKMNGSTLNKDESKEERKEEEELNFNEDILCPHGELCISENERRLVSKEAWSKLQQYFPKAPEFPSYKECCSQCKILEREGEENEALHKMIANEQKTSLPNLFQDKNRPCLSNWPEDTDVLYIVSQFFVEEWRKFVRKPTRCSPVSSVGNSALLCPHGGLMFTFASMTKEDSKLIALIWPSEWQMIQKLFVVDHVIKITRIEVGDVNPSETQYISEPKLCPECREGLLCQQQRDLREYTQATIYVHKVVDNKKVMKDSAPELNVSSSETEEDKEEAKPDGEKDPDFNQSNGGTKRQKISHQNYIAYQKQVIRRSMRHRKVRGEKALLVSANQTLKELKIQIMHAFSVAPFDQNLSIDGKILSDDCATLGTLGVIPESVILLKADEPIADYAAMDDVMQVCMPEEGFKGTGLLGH
Method in brief: as §1

[5] = molecular target: T4, USP5 (UniProt P45974)
T4 sequence (whole entry): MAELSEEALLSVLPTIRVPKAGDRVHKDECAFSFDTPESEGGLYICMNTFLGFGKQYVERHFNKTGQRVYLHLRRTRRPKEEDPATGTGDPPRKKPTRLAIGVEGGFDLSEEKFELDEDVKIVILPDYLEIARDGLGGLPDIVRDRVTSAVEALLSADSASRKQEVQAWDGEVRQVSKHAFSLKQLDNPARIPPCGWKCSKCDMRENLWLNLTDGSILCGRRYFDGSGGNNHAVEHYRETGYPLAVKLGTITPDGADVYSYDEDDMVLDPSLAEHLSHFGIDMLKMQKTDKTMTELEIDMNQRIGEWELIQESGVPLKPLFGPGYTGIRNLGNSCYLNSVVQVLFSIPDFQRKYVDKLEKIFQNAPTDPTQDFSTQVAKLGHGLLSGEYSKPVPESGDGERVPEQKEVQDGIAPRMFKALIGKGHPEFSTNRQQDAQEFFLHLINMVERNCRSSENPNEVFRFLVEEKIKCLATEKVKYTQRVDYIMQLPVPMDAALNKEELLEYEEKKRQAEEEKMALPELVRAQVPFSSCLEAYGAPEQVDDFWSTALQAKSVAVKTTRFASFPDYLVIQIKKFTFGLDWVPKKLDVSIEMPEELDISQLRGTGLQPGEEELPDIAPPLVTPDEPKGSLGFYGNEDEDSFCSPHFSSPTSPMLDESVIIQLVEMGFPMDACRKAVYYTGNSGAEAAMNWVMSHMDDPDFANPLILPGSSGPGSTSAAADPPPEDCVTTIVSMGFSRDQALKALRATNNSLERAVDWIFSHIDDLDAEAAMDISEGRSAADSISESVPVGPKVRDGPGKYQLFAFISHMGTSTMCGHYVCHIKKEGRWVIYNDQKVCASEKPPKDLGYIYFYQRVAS
Method in brief: as §1

[6] = molecular target: USP54 (UniProt Q70EL1)
Method in brief: as §1

[7] = molecular target: USP7 (UniProt Q93009)
Method in brief: as §1

[8] = molecular target: T5, USP8 (UniProt P40818)
T5 sequence (whole entry): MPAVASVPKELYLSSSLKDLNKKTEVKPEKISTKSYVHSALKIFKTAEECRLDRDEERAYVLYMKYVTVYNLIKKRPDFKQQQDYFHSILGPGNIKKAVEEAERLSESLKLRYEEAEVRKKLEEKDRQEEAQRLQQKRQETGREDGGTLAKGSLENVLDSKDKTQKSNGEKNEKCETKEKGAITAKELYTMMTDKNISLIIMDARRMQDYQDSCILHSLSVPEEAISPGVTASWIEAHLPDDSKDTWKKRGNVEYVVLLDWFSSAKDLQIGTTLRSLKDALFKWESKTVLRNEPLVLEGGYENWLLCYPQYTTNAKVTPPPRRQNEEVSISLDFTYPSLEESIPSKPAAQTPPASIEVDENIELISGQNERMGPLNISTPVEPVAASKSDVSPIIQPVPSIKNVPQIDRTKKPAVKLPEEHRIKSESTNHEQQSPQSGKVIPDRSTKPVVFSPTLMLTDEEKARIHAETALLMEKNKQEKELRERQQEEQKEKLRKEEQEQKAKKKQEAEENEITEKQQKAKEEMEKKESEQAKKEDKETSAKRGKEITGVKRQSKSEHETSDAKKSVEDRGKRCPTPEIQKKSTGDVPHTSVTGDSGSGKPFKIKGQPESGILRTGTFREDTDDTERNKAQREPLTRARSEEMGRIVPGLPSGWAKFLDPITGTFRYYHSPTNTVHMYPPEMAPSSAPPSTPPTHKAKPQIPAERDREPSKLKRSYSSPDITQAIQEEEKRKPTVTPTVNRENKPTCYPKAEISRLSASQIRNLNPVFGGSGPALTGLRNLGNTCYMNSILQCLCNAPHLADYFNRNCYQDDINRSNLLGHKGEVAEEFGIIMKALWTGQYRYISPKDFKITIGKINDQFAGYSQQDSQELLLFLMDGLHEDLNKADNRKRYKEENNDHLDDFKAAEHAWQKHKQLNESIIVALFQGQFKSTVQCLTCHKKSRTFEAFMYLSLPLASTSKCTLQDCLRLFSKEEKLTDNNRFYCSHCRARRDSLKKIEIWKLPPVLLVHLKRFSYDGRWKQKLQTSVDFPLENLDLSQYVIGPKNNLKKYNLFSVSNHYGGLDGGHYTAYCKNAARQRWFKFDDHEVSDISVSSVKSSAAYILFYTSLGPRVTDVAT
Method in brief: as §1

[9] = molecular target: USP9X (UniProt Q93008)
Method in brief: as §1

[10] = molecular target: UniProt O00487
Method in brief: as §1

USP9X, sequence (Q93008 whole entry): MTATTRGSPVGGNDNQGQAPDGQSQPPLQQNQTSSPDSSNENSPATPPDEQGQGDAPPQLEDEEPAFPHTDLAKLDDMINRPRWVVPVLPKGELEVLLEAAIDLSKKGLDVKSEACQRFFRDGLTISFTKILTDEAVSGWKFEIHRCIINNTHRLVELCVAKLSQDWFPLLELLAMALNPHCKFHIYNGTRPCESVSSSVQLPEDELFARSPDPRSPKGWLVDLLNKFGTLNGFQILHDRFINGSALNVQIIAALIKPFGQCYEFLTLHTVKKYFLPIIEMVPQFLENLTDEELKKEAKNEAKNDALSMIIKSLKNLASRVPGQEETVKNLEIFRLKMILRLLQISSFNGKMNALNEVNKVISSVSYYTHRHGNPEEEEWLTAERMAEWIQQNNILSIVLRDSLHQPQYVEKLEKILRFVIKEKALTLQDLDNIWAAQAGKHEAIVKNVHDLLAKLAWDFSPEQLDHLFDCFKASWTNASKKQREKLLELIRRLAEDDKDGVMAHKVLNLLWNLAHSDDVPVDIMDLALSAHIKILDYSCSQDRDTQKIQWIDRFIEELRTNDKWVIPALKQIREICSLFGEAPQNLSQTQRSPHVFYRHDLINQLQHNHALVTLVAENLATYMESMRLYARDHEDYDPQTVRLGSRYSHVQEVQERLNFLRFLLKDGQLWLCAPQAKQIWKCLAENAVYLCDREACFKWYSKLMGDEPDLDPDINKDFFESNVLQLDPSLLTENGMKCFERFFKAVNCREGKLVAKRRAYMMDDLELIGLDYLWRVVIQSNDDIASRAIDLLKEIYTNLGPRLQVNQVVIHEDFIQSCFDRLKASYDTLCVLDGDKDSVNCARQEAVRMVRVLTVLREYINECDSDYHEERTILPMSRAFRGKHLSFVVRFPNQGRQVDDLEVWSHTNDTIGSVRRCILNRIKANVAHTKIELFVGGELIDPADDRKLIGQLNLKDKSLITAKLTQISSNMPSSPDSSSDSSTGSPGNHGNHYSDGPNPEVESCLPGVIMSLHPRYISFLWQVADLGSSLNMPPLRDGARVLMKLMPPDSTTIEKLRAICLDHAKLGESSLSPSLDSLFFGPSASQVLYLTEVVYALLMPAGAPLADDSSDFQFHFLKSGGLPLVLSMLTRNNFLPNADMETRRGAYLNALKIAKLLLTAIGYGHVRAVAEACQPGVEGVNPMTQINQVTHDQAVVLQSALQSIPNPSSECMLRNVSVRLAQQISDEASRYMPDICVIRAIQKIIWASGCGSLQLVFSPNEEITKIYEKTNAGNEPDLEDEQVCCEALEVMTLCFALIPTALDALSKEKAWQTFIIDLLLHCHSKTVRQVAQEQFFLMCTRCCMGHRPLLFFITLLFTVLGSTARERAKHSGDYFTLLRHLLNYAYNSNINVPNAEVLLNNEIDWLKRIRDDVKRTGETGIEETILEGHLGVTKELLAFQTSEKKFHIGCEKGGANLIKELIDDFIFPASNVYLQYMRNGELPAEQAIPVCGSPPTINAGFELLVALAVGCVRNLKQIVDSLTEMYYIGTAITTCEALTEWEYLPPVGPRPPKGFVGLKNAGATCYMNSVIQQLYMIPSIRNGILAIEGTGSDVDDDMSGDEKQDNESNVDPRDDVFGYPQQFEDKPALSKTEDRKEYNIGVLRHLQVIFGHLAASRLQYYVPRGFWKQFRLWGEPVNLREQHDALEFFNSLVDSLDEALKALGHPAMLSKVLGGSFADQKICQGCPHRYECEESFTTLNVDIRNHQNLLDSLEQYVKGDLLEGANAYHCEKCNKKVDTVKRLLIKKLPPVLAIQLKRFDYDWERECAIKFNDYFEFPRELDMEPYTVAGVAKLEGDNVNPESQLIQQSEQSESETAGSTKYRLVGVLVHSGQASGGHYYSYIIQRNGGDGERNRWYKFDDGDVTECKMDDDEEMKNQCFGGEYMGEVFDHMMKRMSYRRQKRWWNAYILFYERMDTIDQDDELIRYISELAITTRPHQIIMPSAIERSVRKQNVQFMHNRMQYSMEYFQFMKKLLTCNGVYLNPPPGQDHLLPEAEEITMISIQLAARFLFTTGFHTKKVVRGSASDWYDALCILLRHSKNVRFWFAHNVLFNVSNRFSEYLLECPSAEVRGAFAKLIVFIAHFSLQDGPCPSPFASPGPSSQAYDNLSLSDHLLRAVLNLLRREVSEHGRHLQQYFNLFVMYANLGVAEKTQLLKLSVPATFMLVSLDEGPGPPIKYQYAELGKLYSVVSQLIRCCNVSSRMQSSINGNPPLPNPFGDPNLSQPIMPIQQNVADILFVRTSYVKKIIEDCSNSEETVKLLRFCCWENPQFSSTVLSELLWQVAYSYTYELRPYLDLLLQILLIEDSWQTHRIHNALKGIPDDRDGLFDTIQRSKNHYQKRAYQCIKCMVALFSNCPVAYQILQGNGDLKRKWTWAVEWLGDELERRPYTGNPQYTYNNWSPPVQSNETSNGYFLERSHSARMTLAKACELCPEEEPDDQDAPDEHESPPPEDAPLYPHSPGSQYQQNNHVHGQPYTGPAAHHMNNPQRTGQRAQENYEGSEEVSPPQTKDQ
USP54, sequence (Q70EL1 whole entry): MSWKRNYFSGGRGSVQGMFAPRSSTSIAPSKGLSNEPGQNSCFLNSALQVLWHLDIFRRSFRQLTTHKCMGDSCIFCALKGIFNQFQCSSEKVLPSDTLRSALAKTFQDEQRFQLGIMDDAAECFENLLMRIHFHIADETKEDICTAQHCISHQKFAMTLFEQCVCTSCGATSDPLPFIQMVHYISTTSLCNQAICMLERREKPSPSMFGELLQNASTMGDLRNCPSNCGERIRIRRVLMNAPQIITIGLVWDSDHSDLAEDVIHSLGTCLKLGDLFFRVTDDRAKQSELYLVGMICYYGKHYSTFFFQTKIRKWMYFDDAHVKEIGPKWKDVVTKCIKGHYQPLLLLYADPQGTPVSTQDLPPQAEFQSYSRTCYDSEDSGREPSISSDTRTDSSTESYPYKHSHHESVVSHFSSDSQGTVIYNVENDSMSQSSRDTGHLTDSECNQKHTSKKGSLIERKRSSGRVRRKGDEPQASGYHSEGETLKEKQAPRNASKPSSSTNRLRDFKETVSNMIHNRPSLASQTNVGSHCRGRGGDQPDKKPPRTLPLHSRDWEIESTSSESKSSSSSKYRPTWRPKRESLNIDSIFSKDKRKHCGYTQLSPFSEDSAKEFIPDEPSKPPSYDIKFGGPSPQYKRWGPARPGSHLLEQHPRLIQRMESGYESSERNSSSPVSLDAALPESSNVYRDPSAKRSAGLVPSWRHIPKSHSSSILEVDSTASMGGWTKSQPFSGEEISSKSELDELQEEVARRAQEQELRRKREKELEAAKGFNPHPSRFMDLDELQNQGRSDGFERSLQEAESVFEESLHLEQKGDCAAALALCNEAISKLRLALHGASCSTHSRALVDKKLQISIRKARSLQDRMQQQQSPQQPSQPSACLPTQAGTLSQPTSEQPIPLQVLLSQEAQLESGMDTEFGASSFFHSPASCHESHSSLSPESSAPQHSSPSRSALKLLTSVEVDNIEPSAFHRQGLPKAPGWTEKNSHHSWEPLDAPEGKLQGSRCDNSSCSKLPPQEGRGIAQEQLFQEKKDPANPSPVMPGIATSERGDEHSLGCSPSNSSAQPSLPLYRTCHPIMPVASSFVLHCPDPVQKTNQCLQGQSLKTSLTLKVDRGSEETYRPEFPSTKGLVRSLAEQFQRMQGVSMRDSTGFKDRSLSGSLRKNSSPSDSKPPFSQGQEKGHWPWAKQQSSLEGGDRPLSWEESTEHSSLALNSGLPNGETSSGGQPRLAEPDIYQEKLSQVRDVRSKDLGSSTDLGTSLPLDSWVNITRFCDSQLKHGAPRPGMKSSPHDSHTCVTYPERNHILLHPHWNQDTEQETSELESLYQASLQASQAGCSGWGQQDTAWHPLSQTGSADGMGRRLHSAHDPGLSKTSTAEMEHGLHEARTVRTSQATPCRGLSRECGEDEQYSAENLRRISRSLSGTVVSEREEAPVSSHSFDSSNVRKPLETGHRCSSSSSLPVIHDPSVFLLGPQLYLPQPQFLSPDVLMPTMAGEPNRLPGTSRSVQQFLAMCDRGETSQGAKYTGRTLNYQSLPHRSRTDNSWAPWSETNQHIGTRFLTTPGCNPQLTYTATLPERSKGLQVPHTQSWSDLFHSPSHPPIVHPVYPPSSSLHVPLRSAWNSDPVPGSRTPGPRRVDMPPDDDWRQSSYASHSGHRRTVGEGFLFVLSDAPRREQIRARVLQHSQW
UniProt O00487, sequence (O00487 whole entry): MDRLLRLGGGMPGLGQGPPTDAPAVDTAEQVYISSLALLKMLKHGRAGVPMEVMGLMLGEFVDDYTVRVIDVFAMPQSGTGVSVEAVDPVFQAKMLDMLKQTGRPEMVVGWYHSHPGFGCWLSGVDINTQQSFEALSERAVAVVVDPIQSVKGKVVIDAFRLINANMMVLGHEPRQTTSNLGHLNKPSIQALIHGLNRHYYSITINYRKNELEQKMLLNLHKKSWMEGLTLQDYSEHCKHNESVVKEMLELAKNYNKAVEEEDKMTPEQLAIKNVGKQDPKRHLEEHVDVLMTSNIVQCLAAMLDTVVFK
USP46, sequence (P62068 whole entry): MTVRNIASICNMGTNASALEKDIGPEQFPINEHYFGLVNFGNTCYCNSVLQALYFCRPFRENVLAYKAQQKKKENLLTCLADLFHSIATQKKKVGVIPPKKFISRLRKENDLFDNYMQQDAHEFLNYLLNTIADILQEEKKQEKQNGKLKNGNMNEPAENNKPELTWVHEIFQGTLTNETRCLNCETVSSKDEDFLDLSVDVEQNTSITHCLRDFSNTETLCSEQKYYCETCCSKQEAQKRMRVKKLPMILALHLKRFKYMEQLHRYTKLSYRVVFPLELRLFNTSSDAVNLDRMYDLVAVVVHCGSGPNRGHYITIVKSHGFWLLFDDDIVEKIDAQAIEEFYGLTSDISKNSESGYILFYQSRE

Compound	log2 ratio of Biotin-Ahx-Ub-VS probe labelling [1]	log2 ratio of Biotin-Ahx-Ub-VS probe labelling [2]	log2 ratio of Biotin-Ahx-Ub-VS probe labelling [3]	log2 ratio of Biotin-Ahx-Ub-VS probe labelling [4]	log2 ratio of Biotin-Ahx-Ub-VS probe labelling [5]	log2 ratio of Biotin-Ahx-Ub-VS probe labelling [6]	log2 ratio of Biotin-Ahx-Ub-VS probe labelling [7]	log2 ratio of Biotin-Ahx-Ub-VS probe labelling [8]	log2 ratio of Biotin-Ahx-Ub-VS probe labelling [9]	log2 ratio of Biotin-Ahx-Ub-VS probe labelling [10]
O=C(CCl)NC1CCS(=O)(=O)c2ccccc21 (stereo not given)	-0.57	-0.0772	-0.498	-0.471	-0.0632	0.689	-0.288	-0.538	-0.445	-0.242
O=C(CCl)N1CCOC(c2cccc(F)c2)C1 (stereo not given)	-0.424	-0.374	-0.467	-1.36 (active)	0.362	0.45	-0.705	-0.461	-0.504	0.15
O=C(CCl)N1CC=C(c2c[nH]c3ccccc23)CC1	0.0977	-1.44 (active)	0.0399	-0.728	-0.577	0.155	-1.53 (active)	-0.785	-0.82	-0.0429
Cl.O=C(CCl)N1CC(c2ccc(Br)cn2)C1	0.0546	-0.129	-0.944	-0.383	0.197	0.556	-1.29 (active)	-0.318	-0.297	-0.285
